Over roughly 16,000 sequences, “rpm ratio (pull-down/input)” has its median near 0.94; the highest 2% begin near 1.7. The sample holds the highest values, similar sequences and a random draw of the others, so the mix is not that of the screen.

This assay has as its target T1, MBP-FoxP1dN (Mus musculus, UniProt P58462 326-579).
T1 sequence: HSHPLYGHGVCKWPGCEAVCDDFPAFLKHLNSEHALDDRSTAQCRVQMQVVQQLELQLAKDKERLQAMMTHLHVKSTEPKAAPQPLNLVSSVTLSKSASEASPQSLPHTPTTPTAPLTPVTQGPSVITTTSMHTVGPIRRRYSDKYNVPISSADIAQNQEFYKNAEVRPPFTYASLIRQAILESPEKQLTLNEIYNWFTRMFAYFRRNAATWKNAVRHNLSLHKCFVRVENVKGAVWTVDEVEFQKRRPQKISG
Briefly: PD-seq (MBP pull-down with sequencing); 20 mM Tris-HCl pH 7.5, 100 mM NaCl, 1.5 mM MgCl2, 0.4 uM protein, 0.1 uM dsDNA library, 30 min, room temperature, amylose pull-down; high values mean tight binding. The conditions noted are these: protein: recombinant; tags: His6-MBP; chain copies: 2; dsDNA, one strand shown. The procedure, abridged: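 Binding is reads-per-million enrichment of pull-down over input, with replicates pooled. It comes from 30 min room-temperature incubation in Tris pH 7.5 buffer with NaCl and MgCl2 of 0.4 µM His6-MBP-tagged, N-terminally truncated mouse FoxP3 or FoxP1 fragment from E. coli with 0.1 µM Klenow-filled degenerate double-stranded DNA library, followed by amylose resin capture, three washes and Illumina sequencing of the released DNA.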
On to “GATGATTGTTCTCCCAGCTGATGAATTTATTTGTTCGAGTAAACAAATTTTCCTAATCTTTCTGTTCAAGCGCCATCTAC”, for which the binding signal was 2.15 RPM ratio (pull-down/input).

For “GATGATTGTTCTCCCAGCTGATGAATTGAGTGATTCGAGTAAACAAATTTTCCTAATCTTTCTGTTCAAGCGCCATCTAC”, the binding signal is 0.981 RPM ratio (pull-down/input).

With “GATGATTGTTCTCCCAGCTGATGAATTCGAGTTTTCGAGTAAACAAATTTTCCTAATCTTTCTGTTCAAGCGCCATCTAC”, the binding signal was 1.08 RPM ratio (pull-down/input).

For “GATGATTGTTCTCCCAGCTGATGAATTATTTATCTCGAGTAAACAAATTTTCCTAATCTTTCTGTTCAAGCGCCATCTAC”, the binding signal was 1.76 RPM ratio (pull-down/input).

For “GATGATTGTTCTCCCAGCTGATGAATTGTTGTGCTCGAGTAAACAAATTTTCCTAATCTTTCTGTTCAAGCGCCATCTAC”, the binding signal is 2.06 RPM ratio (pull-down/input).

As to “GATGATTGTTCTCCCAGCTGATGAATTTTAGTAATCGAGTAAACAAATTTTCCTAATCTTTCTGTTCAAGCGCCATCTAC”, the binding signal was 1.75 RPM ratio (pull-down/input).

As for “GATGATTGTTCTCCCAGCTGATGAATTAATGTTTTCGAGTAAACAAATTTTCCTAATCTTTCTGTTCAAGCGCCATCTAC”, the binding signal is 2.45 RPM ratio (pull-down/input).

Turning to “GATGATTGTTCTCCCAGCTGATGAATTAAGCGCATCGAGTAAACAAATTTTCCTAATCTTTCTGTTCAAGCGCCATCTAC”, the binding signal was 1.27 RPM ratio (pull-down/input).

Turning to “GATGATTGTTCTCCCAGCTGATGAATTGTTTTTTTCGAGTAAACAAATTTTCCTAATCTTTCTGTTCAAGCGCCATCTAC”, the binding signal is 2.25 RPM ratio (pull-down/input).

Turning to “GATGATTGTTCTCCCAGCTGATGAATTCTTAGTATCGAGTAAACAAATTTTCCTAATCTTTCTGTTCAAGCGCCATCTAC”, the binding signal is 0.963 RPM ratio (pull-down/input).

Consider “GATGATTGTTCTCCCAGCTGATGAATTTTTGCACTCGAGTAAACAAATTTTCCTAATCTTTCTGTTCAAGCGCCATCTAC”, for which the binding signal is 0.891 RPM ratio (pull-down/input).

For “GATGATTGTTCTCCCAGCTGATGAATTCGAAGGATCGAGTAAACAAATTTTCCTAATCTTTCTGTTCAAGCGCCATCTAC”, the binding signal is 0.845 RPM ratio (pull-down/input).

Consider “GATGATTGTTCTCCCAGCTGATGAATTCATCCACTCGAGTAAACAAATTTTCCTAATCTTTCTGTTCAAGCGCCATCTAC”, for which the binding signal was 0.832 RPM ratio (pull-down/input).

Consider “GATGATTGTTCTCCCAGCTGATGAATTACTTCGATCGAGTAAACAAATTTTCCTAATCTTTCTGTTCAAGCGCCATCTAC”, for which the binding signal was 1.01 RPM ratio (pull-down/input).

As for “GATGATTGTTCTCCCAGCTGATGAATTACAGTACTCGAGTAAACAAATTTTCCTAATCTTTCTGTTCAAGCGCCATCTAC”, the binding signal is 1.06 RPM ratio (pull-down/input).

In the case of “GATGATTGTTCTCCCAGCTGATGAATTCGTCTTGTCGAGTAAACAAATTTTCCTAATCTTTCTGTTCAAGCGCCATCTAC”, the binding signal is 0.827 RPM ratio (pull-down/input).

Take “GATGATTGTTCTCCCAGCTGATGAATTAAAAATATCGAGTAAACAAATTTTCCTAATCTTTCTGTTCAAGCGCCATCTAC”: the binding signal is 1.35 RPM ratio (pull-down/input).

As for “GATGATTGTTCTCCCAGCTGATGAATTTCTTTGGTCGAGTAAACAAATTTTCCTAATCTTTCTGTTCAAGCGCCATCTAC”, the binding signal was 0.881 RPM ratio (pull-down/input).

For “GATGATTGTTCTCCCAGCTGATGAATTAGCCGTTTCGAGTAAACAAATTTTCCTAATCTTTCTGTTCAAGCGCCATCTAC”, the binding signal is 0.852 RPM ratio (pull-down/input).

Take “GATGATTGTTCTCCCAGCTGATGAATTTATGTCGTCGAGTAAACAAATTTTCCTAATCTTTCTGTTCAAGCGCCATCTAC”: the binding signal was 1.14 RPM ratio (pull-down/input).

For “GATGATTGTTCTCCCAGCTGATGAATTGGAAGGCTCGAGTAAACAAATTTTCCTAATCTTTCTGTTCAAGCGCCATCTAC”, the binding signal is 0.76 RPM ratio (pull-down/input).

As for “GATGATTGTTCTCCCAGCTGATGAATTTTATTACTCGAGTAAACAAATTTTCCTAATCTTTCTGTTCAAGCGCCATCTAC”, the binding signal is 1.01 RPM ratio (pull-down/input).

Consider “GATGATTGTTCTCCCAGCTGATGAATTTATTATCTCGAGTAAACAAATTTTCCTAATCTTTCTGTTCAAGCGCCATCTAC”, for which the binding signal is 1.41 RPM ratio (pull-down/input).

Regarding “GATGATTGTTCTCCCAGCTGATGAATTCGTCCTATCGAGTAAACAAATTTTCCTAATCTTTCTGTTCAAGCGCCATCTAC”, the binding signal is 0.835 RPM ratio (pull-down/input).

For “GATGATTGTTCTCCCAGCTGATGAATTGTTATCCTCGAGTAAACAAATTTTCCTAATCTTTCTGTTCAAGCGCCATCTAC”, the binding signal was 1.55 RPM ratio (pull-down/input).

As for “GATGATTGTTCTCCCAGCTGATGAATTGATAAAATCGAGTAAACAAATTTTCCTAATCTTTCTGTTCAAGCGCCATCTAC”, the binding signal is 1.14 RPM ratio (pull-down/input).

Turning to “GATGATTGTTCTCCCAGCTGATGAATTTCGTCTCTCGAGTAAACAAATTTTCCTAATCTTTCTGTTCAAGCGCCATCTAC”, the binding signal was 0.896 RPM ratio (pull-down/input).

As for “GATGATTGTTCTCCCAGCTGATGAATTTGATAGCTCGAGTAAACAAATTTTCCTAATCTTTCTGTTCAAGCGCCATCTAC”, the binding signal was 0.868 RPM ratio (pull-down/input).

On to “GATGATTGTTCTCCCAGCTGATGAATTAGTTATATCGAGTAAACAAATTTTCCTAATCTTTCTGTTCAAGCGCCATCTAC”, for which the binding signal was 1.07 RPM ratio (pull-down/input).

As for “GATGATTGTTCTCCCAGCTGATGAATTATGTCGCTCGAGTAAACAAATTTTCCTAATCTTTCTGTTCAAGCGCCATCTAC”, the binding signal is 1.01 RPM ratio (pull-down/input).

Consider “GATGATTGTTCTCCCAGCTGATGAATTACTGTTGTCGAGTAAACAAATTTTCCTAATCTTTCTGTTCAAGCGCCATCTAC”, for which the binding signal was 2.55 RPM ratio (pull-down/input).

Take “GATGATTGTTCTCCCAGCTGATGAATTCAGGGCTTCGAGTAAACAAATTTTCCTAATCTTTCTGTTCAAGCGCCATCTAC”: the binding signal was 0.881 RPM ratio (pull-down/input).

These data come from PMC12820563, “FoxP3 forms a head-to-head dimer in vivo and stabilizes its multimerization on adjacent microsatellites”.
